What all share (experiment): PBM; 200 nM protein, PBS
Conditions in all cases: dsDNA, one strand shown

Assay [1] addresses T1, NKX2-4 (Homo sapiens, UniProt Q9H2Z4 175-261, P217L).
T1 sequence: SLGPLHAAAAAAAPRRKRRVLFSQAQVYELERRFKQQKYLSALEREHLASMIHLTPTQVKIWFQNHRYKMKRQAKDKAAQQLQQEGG

The target of assay [2] is T2, NKX2-4 (Homo sapiens, UniProt Q9H2Z4 175-261, T231S).
T2 sequence: T1 sequence with L43P, T57S

Assay [3] has as its target T3, NKX2-4 (Homo sapiens, UniProt Q9H2Z4 175-261).
T3 sequence: T1 sequence with L43P

In assay [4] the target is T4, NKX2-4 (Homo sapiens, UniProt Q9H2Z4 175-261, R246Q).
T4 sequence: T1 sequence with L43P, R72Q

For assay [5], the target named is T5, NKX2-6 (Homo sapiens, UniProt A6NCS4 118-204).
T5 sequence: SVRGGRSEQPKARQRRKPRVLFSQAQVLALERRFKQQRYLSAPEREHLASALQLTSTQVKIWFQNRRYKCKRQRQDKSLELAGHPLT

Assay [6] concerns the target T6, NKX2-6 (Homo sapiens, UniProt A6NCS4 118-204, F151L).
T6 sequence: T5 sequence with F34L

Assay [7] deals with T7, NKX2-6 (Homo sapiens, UniProt A6NCS4 118-204, R150C).
T7 sequence: T5 sequence with R33C

Assay [8] addresses PRRX1 (Homo sapiens, UniProt P54821 80-166, F113S).
The target in assay [9] is PRRX1 (Homo sapiens, UniProt P54821 80-166).
In assay [10] the target is MSX2 (Homo sapiens, UniProt P35548 130-214, R199I).
For assay [11], the target named is ALX1 (Homo sapiens, UniProt Q15699 118-204, L144V).
The target in assay [12] is ALX1 (Homo sapiens, UniProt Q15699 118-204, L144R).
The target of assay [13] is MSX2 (Homo sapiens, UniProt P35548 130-214).
Assay [14] has as its target MSX2 (Homo sapiens, UniProt P35548 130-214, F161Y).
For assay [15], the target named is ALX1 (Homo sapiens, UniProt Q15699 118-204).
Assay [16] concerns the target HOXD13 (Homo sapiens, UniProt P35453 263-343, T313R).
The target of assay [17] is HOXD13 (Homo sapiens, UniProt P35453 263-343).
Assay [18] deals with HOXD13 (Homo sapiens, UniProt P35453 263-343, T313A).
Assay [19] has as its target PROP1 (Homo sapiens, UniProt O75360 56-141).
Assay [20] has as its target PROP1 (Homo sapiens, UniProt O75360 56-141, R99H).
The target of assay [21] is PROP1 (Homo sapiens, UniProt O75360 56-141, F88S).

Positions count from the first letter of the chain named.

Chain of MSX2 (Homo sapiens, UniProt P35548 130-214, F161Y) (P35548 130-214 F161Y): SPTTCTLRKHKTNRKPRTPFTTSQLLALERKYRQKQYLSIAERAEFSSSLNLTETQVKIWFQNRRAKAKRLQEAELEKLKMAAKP
Chain of HOXD13 (Homo sapiens, UniProt P35453 263-343, T313A) (P35453 263-343 T313A): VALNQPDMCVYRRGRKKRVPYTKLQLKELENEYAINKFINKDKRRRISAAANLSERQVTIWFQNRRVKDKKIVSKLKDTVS
Chain of HOXD13 (Homo sapiens, UniProt P35453 263-343) (P35453 263-343): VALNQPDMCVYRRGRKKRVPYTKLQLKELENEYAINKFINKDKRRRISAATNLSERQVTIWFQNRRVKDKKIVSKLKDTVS
Chain of MSX2 (Homo sapiens, UniProt P35548 130-214) (P35548 130-214): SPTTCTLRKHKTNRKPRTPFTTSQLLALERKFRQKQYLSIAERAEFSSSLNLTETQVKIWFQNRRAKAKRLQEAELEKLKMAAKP
Chain of HOXD13 (Homo sapiens, UniProt P35453 263-343, T313R) (P35453 263-343 T313R): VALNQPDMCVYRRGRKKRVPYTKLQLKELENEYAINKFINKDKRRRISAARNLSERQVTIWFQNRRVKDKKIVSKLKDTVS
Chain of MSX2 (Homo sapiens, UniProt P35548 130-214, R199I) (P35548 130-214 R199I): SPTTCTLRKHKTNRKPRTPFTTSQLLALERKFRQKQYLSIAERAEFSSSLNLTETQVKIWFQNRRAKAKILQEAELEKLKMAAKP
Chain of ALX1 (Homo sapiens, UniProt Q15699 118-204, L144R) (Q15699 118-204 L144R): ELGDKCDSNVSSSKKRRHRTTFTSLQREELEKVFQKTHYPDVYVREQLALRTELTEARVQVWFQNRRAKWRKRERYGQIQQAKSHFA
Chain of ALX1 (Homo sapiens, UniProt Q15699 118-204, L144V) (Q15699 118-204 L144V): as the sequence (Q15699 118-204 L144R) above, with R27V counted along it
Chain of PROP1 (Homo sapiens, UniProt O75360 56-141, R99H) (O75360 56-141 R99H): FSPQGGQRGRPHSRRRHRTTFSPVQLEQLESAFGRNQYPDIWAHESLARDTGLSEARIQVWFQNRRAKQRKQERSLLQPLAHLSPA
Chain of PRRX1 (Homo sapiens, UniProt P54821 80-166, F113S) (P54821 80-166 F113S): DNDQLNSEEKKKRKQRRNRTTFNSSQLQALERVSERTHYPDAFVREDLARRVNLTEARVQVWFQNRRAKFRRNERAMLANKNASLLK
Chain of PRRX1 (Homo sapiens, UniProt P54821 80-166) (P54821 80-166): as the sequence (P54821 80-166 F113S) above, with S34F counted along it
Chain of PROP1 (Homo sapiens, UniProt O75360 56-141) (O75360 56-141): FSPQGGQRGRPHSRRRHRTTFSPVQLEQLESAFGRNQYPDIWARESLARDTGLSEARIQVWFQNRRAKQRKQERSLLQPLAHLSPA
Chain of ALX1 (Homo sapiens, UniProt Q15699 118-204) (Q15699 118-204): as the sequence (Q15699 118-204 L144R) above, with R27L counted along it
Chain of PROP1 (Homo sapiens, UniProt O75360 56-141, F88S) (O75360 56-141 F88S): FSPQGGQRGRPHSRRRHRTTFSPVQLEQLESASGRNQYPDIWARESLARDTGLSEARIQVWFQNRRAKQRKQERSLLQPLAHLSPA

In the case of GCGGGCCC, the binding signal in the assay with NKX2-4 [1] was 9.61 upbm affinity estimate (log intensity, higher = more binding, comparable within an allelic series); in the assay with NKX2-4 [2], 9.54 upbm affinity estimate (log intensity, higher = more binding, comparable within an allelic series); with NKX2-4 [3], 9.63 upbm affinity estimate (log intensity, higher = more binding, comparable within an allelic series); in the assay with NKX2-4 [4], 9.68 upbm affinity estimate (log intensity, higher = more binding, comparable within an allelic series).
Take AGAAGCCG: the binding signal with NKX2-4 [1] is 9.64 upbm affinity estimate (log intensity, higher = more binding, comparable within an allelic series); with NKX2-4 [2], 9.7 upbm affinity estimate (log intensity, higher = more binding, comparable within an allelic series); with NKX2-4 [3], 9.69 upbm affinity estimate (log intensity, higher = more binding, comparable within an allelic series); with NKX2-6 [5], 9.29 upbm affinity estimate (log intensity, higher = more binding, comparable within an allelic series); in the assay with NKX2-4 [4] it was 9.62 upbm affinity estimate (log intensity, higher = more binding, comparable within an allelic series); with NKX2-6 [6] it was 9.27 upbm affinity estimate (log intensity, higher = more binding, comparable within an allelic series).
As to AGAGGGCT, the binding signal was 11.7 upbm affinity estimate (log intensity, higher = more binding, comparable within an allelic series) with NKX2-4 [1]; 11.9 upbm affinity estimate (log intensity, higher = more binding, comparable within an allelic series) with NKX2-4 [2]; 11.7 upbm affinity estimate (log intensity, higher = more binding, comparable within an allelic series) with NKX2-4 [3].
CCCACTCA: the binding signal in the assay with NKX2-4 [1] was 12.4 upbm affinity estimate (log intensity, higher = more binding, comparable within an allelic series); with NKX2-4 [2], 12.7 upbm affinity estimate (log intensity, higher = more binding, comparable within an allelic series); with NKX2-4 [3], 12.2 upbm affinity estimate (log intensity, higher = more binding, comparable within an allelic series); in the assay with NKX2-6 [7], 11.3 upbm affinity estimate (log intensity, higher = more binding, comparable within an allelic series); with NKX2-4 [4], 12.6 upbm affinity estimate (log intensity, higher = more binding, comparable within an allelic series).
As to CGAGCTAG, the binding signal with NKX2-4 [1] is 9.46 upbm affinity estimate (log intensity, higher = more binding, comparable within an allelic series); with NKX2-4 [2], 9.32 upbm affinity estimate (log intensity, higher = more binding, comparable within an allelic series); with PRRX1 [8], 9.63 upbm affinity estimate (log intensity, higher = more binding, comparable within an allelic series); with NKX2-4 [3], 9.31 upbm affinity estimate (log intensity, higher = more binding, comparable within an allelic series); with NKX2-4 [4], 9.21 upbm affinity estimate (log intensity, higher = more binding, comparable within an allelic series); with PRRX1 [9], 9.54 upbm affinity estimate (log intensity, higher = more binding, comparable within an allelic series).
On to ACCCCTGG, for which the binding signal in the assay with NKX2-4 [1] was 9.8 upbm affinity estimate (log intensity, higher = more binding, comparable within an allelic series); with NKX2-4 [2], 9.68 upbm affinity estimate (log intensity, higher = more binding, comparable within an allelic series); in the assay with NKX2-4 [3] it was 9.75 upbm affinity estimate (log intensity, higher = more binding, comparable within an allelic series); with MSX2 [10], 9.54 upbm affinity estimate (log intensity, higher = more binding, comparable within an allelic series); with ALX1 [11], 6.31 upbm affinity estimate (log intensity, higher = more binding, comparable within an allelic series); with ALX1 [12], 6.38 upbm affinity estimate (log intensity, higher = more binding, comparable within an allelic series). Moreover, the binding signal in the assay with MSX2 [13] is 9.55 upbm affinity estimate (log intensity, higher = more binding, comparable within an allelic series); with NKX2-4 [4], 9.71 upbm affinity estimate (log intensity, higher = more binding, comparable within an allelic series); in the assay with MSX2 [14], 9.58 upbm affinity estimate (log intensity, higher = more binding, comparable within an allelic series); with ALX1 [15], 6.28 upbm affinity estimate (log intensity, higher = more binding, comparable within an allelic series).
On to CGCCGCAG, for which the binding signal was 9.48 upbm affinity estimate (log intensity, higher = more binding, comparable within an allelic series) with NKX2-4 [1]; 9.2 upbm affinity estimate (log intensity, higher = more binding, comparable within an allelic series) with NKX2-4 [2]; 9.51 upbm affinity estimate (log intensity, higher = more binding, comparable within an allelic series) with NKX2-4 [3]; 9.57 upbm affinity estimate (log intensity, higher = more binding, comparable within an allelic series) in the assay with HOXD13 [16]; 9.58 upbm affinity estimate (log intensity, higher = more binding, comparable within an allelic series) with HOXD13 [17]; 9.58 upbm affinity estimate (log intensity, higher = more binding, comparable within an allelic series) with NKX2-4 [4]. In the assay with HOXD13 [18], the binding signal is 9.63 upbm affinity estimate (log intensity, higher = more binding, comparable within an allelic series).
Consider CCCGGCCC, for which the binding signal with NKX2-4 [1] is 9.77 upbm affinity estimate (log intensity, higher = more binding, comparable within an allelic series); with NKX2-4 [2], 9.78 upbm affinity estimate (log intensity, higher = more binding, comparable within an allelic series); in the assay with NKX2-4 [3], 9.81 upbm affinity estimate (log intensity, higher = more binding, comparable within an allelic series); with NKX2-4 [4], 9.84 upbm affinity estimate (log intensity, higher = more binding, comparable within an allelic series).
With CTCAAGCA, the binding signal was 11.8 upbm affinity estimate (log intensity, higher = more binding, comparable within an allelic series) in the assay with NKX2-4 [1]; 12.1 upbm affinity estimate (log intensity, higher = more binding, comparable within an allelic series) with NKX2-4 [2]; 11.8 upbm affinity estimate (log intensity, higher = more binding, comparable within an allelic series) with NKX2-4 [3]; 12.2 upbm affinity estimate (log intensity, higher = more binding, comparable within an allelic series) with NKX2-4 [4].
GACTGAGC: the binding signal is 9.79 upbm affinity estimate (log intensity, higher = more binding, comparable within an allelic series) with NKX2-4 [1]; 9.84 upbm affinity estimate (log intensity, higher = more binding, comparable within an allelic series) with NKX2-4 [2]; 9.65 upbm affinity estimate (log intensity, higher = more binding, comparable within an allelic series) with NKX2-4 [3]; 9.57 upbm affinity estimate (log intensity, higher = more binding, comparable within an allelic series) with MSX2 [10]; 9.48 upbm affinity estimate (log intensity, higher = more binding, comparable within an allelic series) with MSX2 [13]; 9.92 upbm affinity estimate (log intensity, higher = more binding, comparable within an allelic series) in the assay with NKX2-4 [4]. Moreover, the binding signal was 6.86 upbm affinity estimate (log intensity, higher = more binding, comparable within an allelic series) with PROP1 [19]; 6.74 upbm affinity estimate (log intensity, higher = more binding, comparable within an allelic series) in the assay with PROP1 [20]; 6.66 upbm affinity estimate (log intensity, higher = more binding, comparable within an allelic series) in the assay with PROP1 [21]; 9.49 upbm affinity estimate (log intensity, higher = more binding, comparable within an allelic series) in the assay with MSX2 [14].
As to CTATTAAC, the binding signal with NKX2-4 [1] is 11.7 upbm affinity estimate (log intensity, higher = more binding, comparable within an allelic series); in the assay with NKX2-4 [2], 11.8 upbm affinity estimate (log intensity, higher = more binding, comparable within an allelic series); with NKX2-4 [3], 11.6 upbm affinity estimate (log intensity, higher = more binding, comparable within an allelic series); in the assay with HOXD13 [16] it was 10.8 upbm affinity estimate (log intensity, higher = more binding, comparable within an allelic series); in the assay with HOXD13 [17] it was 12 upbm affinity estimate (log intensity, higher = more binding, comparable within an allelic series); in the assay with NKX2-4 [4], 11.8 upbm affinity estimate (log intensity, higher = more binding, comparable within an allelic series). The binding signal with HOXD13 [18] was 11.8 upbm affinity estimate (log intensity, higher = more binding, comparable within an allelic series).

These data come from paper PMC11006913.
